Experimental data as given in PubChem BioAssay (NCATS).
Records with an inconclusive call do not appear. Activity calls are given as the source filed them. Unless noted, calls come from the whole dose curve; as a rule, active = well fitted curve in either direction with a large enough effect (not every such curve was filed as active); inconclusive = small, poorly fitted or top-dose-only effect, or another doubt; inactive = flat fitted curve, though single readings scatter.

Tests used:
[1] = AP1 Signaling Pathway (AID 357); conditions: ME-180 AP-1-bla reporter, EGF-induced, beta-lactamase ratio, 5 h; at 7.69 µM (top of the series) unless noted;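 note: ME-180 reporter cells stimulated with EGF at its EC50 level; % is set by controls: 0 for no effect and ±100 for the full control effect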
Procedure, shortened: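 AP-1-bla ME-180 cells, Opti-MEM + 0.5% dialyzed FBS, plated overnight 37 °C. Cpd titration + EC50 EGF, 5 h 37 °C. CCF4 2.5 h RT; ex 405, em 460/530 ratio → %activity, AC50.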

[2] = molecular target: Cytochrome P450 1A2 (Homo sapiens) (UniProt P05177); assay: p450-cyp1a2 (AID 410; calls by dose curve; note: potency is the fitted concentration of half-maximal effect)
Cytochrome P450 1A2 (Homo sapiens), sequence (P05177 whole entry, looked up): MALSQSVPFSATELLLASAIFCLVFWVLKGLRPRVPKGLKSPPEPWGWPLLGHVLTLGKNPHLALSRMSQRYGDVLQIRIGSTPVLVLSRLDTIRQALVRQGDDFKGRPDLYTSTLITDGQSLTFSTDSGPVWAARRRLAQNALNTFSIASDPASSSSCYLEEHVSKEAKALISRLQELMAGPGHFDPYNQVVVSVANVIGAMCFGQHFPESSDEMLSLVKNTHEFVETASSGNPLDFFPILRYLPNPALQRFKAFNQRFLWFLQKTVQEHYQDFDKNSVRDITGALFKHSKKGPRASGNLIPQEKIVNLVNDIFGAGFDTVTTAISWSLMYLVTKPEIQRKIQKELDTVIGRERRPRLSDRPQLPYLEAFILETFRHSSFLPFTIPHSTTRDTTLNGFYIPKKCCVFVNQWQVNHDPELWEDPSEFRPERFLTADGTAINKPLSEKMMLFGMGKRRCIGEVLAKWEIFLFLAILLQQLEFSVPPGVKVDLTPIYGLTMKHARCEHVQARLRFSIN
Procedure, shortened: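 Luminescent demethylation readout: Luciferin-ME (100uM, equal to Km) turned over by 20nM CYP1A2 for 60 min at room temperature after NADPH regeneration addition, following 10 min compound preincubation. Normalization used 57 uM furafylline as full inhibition.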

[3] = NFAT Signaling Pathway (AID 444); conditions: Jurkat NFAT-bla M1, carbachol, beta-lactamase ratio, 5 h; at 7.69 µM (top of the series) unless noted;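 note: carbachol stimulus at about its EC50 of 1 µM final; % is set by controls: 0 for no effect and ±100 for the full control effect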
Procedure, shortened: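 Read-out: CCF4 FRET ratio (460 nm/530 nm) after 1 h RT dye loading, used for %activity and AC50 from titration series. Cells: Jurkat NFAT-β-lactamase/M1 line, treated with compound plus 1 uM carbachol for 5 h, 37 °C.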

[4] = Stat Signaling Pathway (AID 446); conditions: ME-180 (cervical carcinoma) SIE beta-lactamase reporter, IL-6 stimulated, 5 h; at 7.69 µM (top of the series) unless noted;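 note: ME-180 cervical cancer cells given 40 pM IL-6 alongside compound; SIE-controlled beta-lactamase reporter measured as 460/530 nm FRET emission ratio; % is set by controls: 0 for no effect and ±100 for the full control effect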
Procedure, shortened: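 FRET read-out (405 nm excitation, 460/530 nm emission) of a beta-lactamase reporter under a STAT-inducible element in ME-180 cervical carcinoma cells. Cells with compound receive 40 pM IL-6 for 5 h. Values are normalised to AC90 stimulation and AC90 JAK-inhibitor controls.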

[5] = molecular target: Glucocorticoid receptor (Homo sapiens) (UniProt P04150); assay: GR-EFC Redistribution (AID 451; calls by dose curve; note: potency is the fitted concentration of half-maximal effect); conditions: CHO-K1 GR-EFC translocation, beta-gal luminescence, 2 h
Glucocorticoid receptor (Homo sapiens), sequence (P04150 whole entry, looked up, the tested form may be a part): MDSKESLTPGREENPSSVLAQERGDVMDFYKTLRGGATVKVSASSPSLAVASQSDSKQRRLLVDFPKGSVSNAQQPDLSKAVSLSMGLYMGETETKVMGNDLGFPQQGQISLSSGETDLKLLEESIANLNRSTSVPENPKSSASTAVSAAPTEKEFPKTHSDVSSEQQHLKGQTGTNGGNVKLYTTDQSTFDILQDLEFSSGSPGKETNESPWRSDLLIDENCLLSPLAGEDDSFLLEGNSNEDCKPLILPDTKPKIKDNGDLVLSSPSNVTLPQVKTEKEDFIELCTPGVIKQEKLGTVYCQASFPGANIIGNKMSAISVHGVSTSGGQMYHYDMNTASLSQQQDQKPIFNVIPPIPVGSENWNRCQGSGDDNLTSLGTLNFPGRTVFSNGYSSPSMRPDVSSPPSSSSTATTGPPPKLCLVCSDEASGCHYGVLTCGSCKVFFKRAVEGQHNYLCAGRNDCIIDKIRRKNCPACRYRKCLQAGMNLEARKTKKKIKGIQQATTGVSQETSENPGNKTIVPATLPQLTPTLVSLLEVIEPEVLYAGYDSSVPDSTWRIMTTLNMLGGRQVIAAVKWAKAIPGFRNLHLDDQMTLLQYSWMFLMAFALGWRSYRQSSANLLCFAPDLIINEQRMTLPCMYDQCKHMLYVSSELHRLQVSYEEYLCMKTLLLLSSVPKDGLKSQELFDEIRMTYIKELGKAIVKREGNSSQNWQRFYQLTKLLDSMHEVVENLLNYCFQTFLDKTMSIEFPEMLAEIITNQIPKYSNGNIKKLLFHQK
Procedure, shortened: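 Translocation of GR-ED fusion to nuclear EA restores b-gal, read by luminescence after 1 h room-temperature detection. Engineered CHO-K1 biosensor cells, 1,000/well, exposed 2 h at 37 C to titrations up to 46 uM final.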

[6] = molecular target: Mitogen-activated protein kinase 10 (Mus musculus) (UniProt Q61831); assay: JNK3 AlphaScreen Assay (AID 530);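 note: kinase came from lysate of stimulated human HepG2 cells; signal reports phosphorylation of biotinylated GST-cJun 1-79 at Ser73 with 10 µM ATP; % is set by controls: 0 for no effect and ±100 for the full control effect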
Procedure, shortened: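 qHTS titrations with 15 min compound pre-incubation before adding ATP (10 uM final). Read-out: AlphaScreen of Ser73-phosphorylated biotin-GST-cJun using HepG2 lysate JNK3 activated by IL-1β and TNFα.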

[7] = molecular target: Cytochrome P450 3A4 (Homo sapiens) (UniProt P08684); assay: qHTS Assay for Activators of Cytochrome P450 3A4 (AID 885; active = well fitted curve in the direction sought with a large enough effect; an effect the other way counts as inactive or inconclusive; note: nearly all actives have a fitted effect of over 65% in size)
Cytochrome P450 3A4 (Homo sapiens), sequence (P08684 whole entry, looked up): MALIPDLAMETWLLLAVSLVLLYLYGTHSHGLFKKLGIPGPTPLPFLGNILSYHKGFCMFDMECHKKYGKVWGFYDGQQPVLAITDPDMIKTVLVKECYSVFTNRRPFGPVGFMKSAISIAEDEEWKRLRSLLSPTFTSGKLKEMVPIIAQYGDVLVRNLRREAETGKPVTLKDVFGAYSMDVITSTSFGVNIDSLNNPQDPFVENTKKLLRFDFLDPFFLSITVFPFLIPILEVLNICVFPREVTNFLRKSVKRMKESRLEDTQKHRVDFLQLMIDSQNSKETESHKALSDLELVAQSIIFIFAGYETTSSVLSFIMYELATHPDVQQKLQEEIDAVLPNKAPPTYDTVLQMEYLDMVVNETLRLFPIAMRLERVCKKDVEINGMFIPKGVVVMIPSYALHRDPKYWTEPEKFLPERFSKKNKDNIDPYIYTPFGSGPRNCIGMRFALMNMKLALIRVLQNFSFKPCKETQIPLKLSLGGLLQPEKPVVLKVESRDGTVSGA
Procedure, shortened: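 Luminescent readout of luciferin formed from 25 uM Luciferin-PPXE (KM level) by 20 nM CYP3A4 in 200 mM KPO4, with 60 min NADPH-driven reaction at room temperature after 10 min compound exposure. Ketoconazole (57 uM) defined 100% inhibition.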

[8] = molecular target: Cytochrome P450 2C19 (Homo sapiens) (UniProt P33261); assay: qHTS Assay for Inhibitors and Substrates of Cytochrome P450 2C19 (AID 899; active = well fitted curve in the direction sought with a large enough effect; an effect the other way counts as inactive or inconclusive; note: potency is the fitted concentration of half-maximal effect; nearly all actives have a fitted effect of over 60% in size)
Cytochrome P450 2C19 (Homo sapiens), sequence (P33261 whole entry, looked up): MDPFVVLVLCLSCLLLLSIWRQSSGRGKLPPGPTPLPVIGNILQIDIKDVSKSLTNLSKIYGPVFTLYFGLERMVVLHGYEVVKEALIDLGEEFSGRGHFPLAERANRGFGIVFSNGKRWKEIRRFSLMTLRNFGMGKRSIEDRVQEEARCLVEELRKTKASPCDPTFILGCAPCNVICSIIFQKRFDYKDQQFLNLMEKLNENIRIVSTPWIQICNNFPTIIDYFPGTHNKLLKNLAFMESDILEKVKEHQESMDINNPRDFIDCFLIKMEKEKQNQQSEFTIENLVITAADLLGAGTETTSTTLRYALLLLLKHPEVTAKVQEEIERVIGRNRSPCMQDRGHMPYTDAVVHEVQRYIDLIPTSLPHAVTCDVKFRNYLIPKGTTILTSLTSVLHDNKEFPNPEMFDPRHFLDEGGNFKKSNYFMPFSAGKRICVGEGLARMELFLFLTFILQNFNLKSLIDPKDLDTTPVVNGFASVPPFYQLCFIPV
Procedure, shortened: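 5nM enzyme + 10uM Luciferin-H EGE (=KM), 50mM KPO4; cpd pin-transferred, 10 min 37C; NADPH regen, 60 min 37C; stopped w/ luciferin detection reagent, 20 min; luminescence. Normalized to 57uM ketoconazole (AC100).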

[9] = qHTS Assay for Lipid Storage Modulators (AID 1519; calls by dose curve); conditions: Drosophila S3 cells, BODIPY lipid droplet/cell ratio, laser cytometry, cells loaded with oleic acid; for activity change, negative = inhibition: at 57.5 µM (top of the series)
Procedure, shortened: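 Cells seeded at 5,000 per well were treated with compounds over a concentration series and loaded with oleic acid (400 uM, as added). Lipid droplet fluorescence (488 nm excitation, 500-530 nm channel) was read by laser-scanning cytometry and normalized to 20 uM Triacsin C.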

[10] = molecular target: Dual specificity protein kinase CLK4 (Homo sapiens) (UniProt Q9HAZ1); assay: qHTS Assay for Inhibitors of CDC-like Kinase 4 (Kinase-Glo Assay) (AID 1770; active = well fitted curve in the direction sought with a large enough effect; an effect the other way counts as inactive or inconclusive; note: nearly all actives have a fitted effect of over 65% in size; note: potency is the fitted concentration of half-maximal effect)
Dual specificity protein kinase CLK4 (Homo sapiens), sequence (Q9HAZ1 whole entry, looked up): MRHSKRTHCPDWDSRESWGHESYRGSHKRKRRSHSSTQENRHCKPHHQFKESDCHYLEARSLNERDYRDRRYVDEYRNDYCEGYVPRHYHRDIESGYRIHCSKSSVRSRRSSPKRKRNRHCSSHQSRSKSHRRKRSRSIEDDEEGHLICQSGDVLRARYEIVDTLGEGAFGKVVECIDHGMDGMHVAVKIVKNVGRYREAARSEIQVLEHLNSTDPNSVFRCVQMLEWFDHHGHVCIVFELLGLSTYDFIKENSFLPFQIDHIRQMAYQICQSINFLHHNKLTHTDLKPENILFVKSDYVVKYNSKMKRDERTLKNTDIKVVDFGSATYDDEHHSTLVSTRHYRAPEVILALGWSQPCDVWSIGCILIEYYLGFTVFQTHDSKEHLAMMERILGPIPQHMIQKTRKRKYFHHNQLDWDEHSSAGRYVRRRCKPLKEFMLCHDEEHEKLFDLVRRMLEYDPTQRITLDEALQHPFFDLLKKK
Procedure, shortened: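 Readout: Kinase-Glo luminescence from ATP left after a 4.5 h room-temperature reaction of 25 nM Clk4 with 100 uM RS peptide and 1 uM ATP (final). Buffer: 25 mM Tris pH 7.5, 10 mM MgCl2.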

[11] = molecular target: Dual specificity protein kinase CLK4 (Homo sapiens) (UniProt Q9HAZ1); assay: qHTS Assay for Inhibitors of CDC-like Kinase 4 (ADP-Glo Assay) (AID 1771; active = well fitted curve in the direction sought with a large enough effect; an effect the other way counts as inactive or inconclusive; note: nearly all actives have a fitted effect of over 70% in size; note: potency is the fitted concentration of half-maximal effect)
Procedure, shortened: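 ADP production was read by ADP-Glo luminescence after residual ATP depletion, following 1 h room-temperature reaction of 25 nM Clk4, 1 uM ATP and 100 uM RS peptide with MgCl2, EGTA, DTT and Triton X-100.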

[12] = molecular target: Ubiquitin carboxyl-terminal hydrolase 1 (Homo sapiens) (UniProt O94782); assay: Inhibitors of USP1/UAF1: Pilot qHTS (AID 504865; active = well fitted curve in the direction sought with a large enough effect; an effect the other way counts as inactive or inconclusive;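 note: rhodamine fluorescence freed from ubiquitin-rhodamine substrate followed over time; top concentration of the series differs between compounds; % is set by controls: 0 for no effect and ±100 for the full control effect; nearly all actives have a fitted effect of over 35% in size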)
Ubiquitin carboxyl-terminal hydrolase 1 (Homo sapiens), sequence (O94782 whole entry, looked up): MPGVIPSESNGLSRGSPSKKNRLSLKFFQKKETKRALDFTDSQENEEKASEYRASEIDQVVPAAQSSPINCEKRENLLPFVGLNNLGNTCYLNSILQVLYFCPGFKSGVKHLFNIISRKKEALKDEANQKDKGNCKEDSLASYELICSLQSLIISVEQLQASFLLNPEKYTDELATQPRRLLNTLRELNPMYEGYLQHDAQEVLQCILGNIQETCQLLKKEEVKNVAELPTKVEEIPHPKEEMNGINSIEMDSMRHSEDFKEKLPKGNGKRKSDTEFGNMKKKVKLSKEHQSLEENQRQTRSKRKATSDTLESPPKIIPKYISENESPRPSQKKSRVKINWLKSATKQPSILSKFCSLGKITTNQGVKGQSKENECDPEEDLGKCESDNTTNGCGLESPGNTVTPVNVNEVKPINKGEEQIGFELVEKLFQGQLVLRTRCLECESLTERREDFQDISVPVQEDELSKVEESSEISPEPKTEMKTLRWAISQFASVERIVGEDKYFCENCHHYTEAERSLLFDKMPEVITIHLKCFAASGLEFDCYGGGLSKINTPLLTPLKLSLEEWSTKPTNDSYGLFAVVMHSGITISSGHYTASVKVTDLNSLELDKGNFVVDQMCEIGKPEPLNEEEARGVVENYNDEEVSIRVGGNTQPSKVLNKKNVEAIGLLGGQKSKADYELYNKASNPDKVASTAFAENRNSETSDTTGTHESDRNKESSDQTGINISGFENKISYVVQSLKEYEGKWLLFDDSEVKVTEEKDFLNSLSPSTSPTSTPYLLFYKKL
Procedure, shortened: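 1nM USP1/UAF1 + cpd, 15 min RT; start w/ Ub-Rho 150nM final; kinetic FL 480/540 nm, 6 reads q60 s. Buffer 50mM HEPES pH 7.8, 0.5mM EDTA, 1mM TCEP, 0.01% Tween-20, 0.1 mg/ml BSA.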

[13] = molecular target: Lysosomal acid glucosylceramidase (Homo sapiens) (UniProt P04062); assay: Glucocerebrosidase-p2 (AID 348; in the data active = potency below about 10 µM; note: potency is the fitted concentration of half-maximal effect); conditions: purified GBA, blue fluorogenic substrate, 40 min
Lysosomal acid glucosylceramidase (Homo sapiens), sequence (P04062 whole entry, looked up): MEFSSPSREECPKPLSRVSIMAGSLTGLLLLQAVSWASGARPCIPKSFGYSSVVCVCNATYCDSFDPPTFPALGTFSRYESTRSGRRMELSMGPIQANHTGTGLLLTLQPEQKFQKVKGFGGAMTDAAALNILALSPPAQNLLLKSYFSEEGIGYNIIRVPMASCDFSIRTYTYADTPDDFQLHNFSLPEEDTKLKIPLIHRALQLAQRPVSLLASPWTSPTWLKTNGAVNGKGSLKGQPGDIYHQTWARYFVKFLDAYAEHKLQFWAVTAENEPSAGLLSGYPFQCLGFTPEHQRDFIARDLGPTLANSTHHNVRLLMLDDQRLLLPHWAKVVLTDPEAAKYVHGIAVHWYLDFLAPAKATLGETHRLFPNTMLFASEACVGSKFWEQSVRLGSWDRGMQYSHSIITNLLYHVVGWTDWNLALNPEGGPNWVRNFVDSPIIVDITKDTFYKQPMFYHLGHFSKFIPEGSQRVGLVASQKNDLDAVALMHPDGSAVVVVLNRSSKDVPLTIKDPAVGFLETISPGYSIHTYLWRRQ
Procedure, shortened: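 Normal human glucocerebrosidase (0.2 nM) with blue fluorogenic substrate (80 uM final) in citrate/phosphate pH 5.9 with 10mM sodium taurocholate, 0.01% tween-20; 40 min RT, NaOH/glycine stop; fluorescence Ex 365/Em 440; AC50 from a titration from 0.6 nM upwards.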

[14] = molecular target: Glucocorticoid receptor (Homo sapiens) (UniProt P04150); assay: GR-GFP Redistribution (AID 450;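 active = compounds whose dose series gives a full or clear partial fitted curve of increased nuclear translocation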; note: potency is the fitted concentration of half-maximal effect); conditions: U2OS GR-GFP nuclear translocation, laser cytometry, 2 h
[15] = molecular target: Dual specificity protein kinase CLK4 (Homo sapiens) (UniProt Q9HAZ1); assay: qHTS Assay for Inhibitors of CDC-like Kinase 4 (ADP-FP Assay) (AID 1795; active = well fitted curve in the direction sought with a large enough effect; an effect the other way counts as inactive or inconclusive; note: nearly all actives have a fitted effect of over 60% in size; note: potency is the fitted concentration of half-maximal effect)
Procedure, shortened: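 FP readout: Orange Transcreener ADP2 tracer (4 nM) plus ADP antibody, read after 30 min at room temperature. Kinase step: 6.25 nM Clk4, 100 uM RS peptide, 1 uM ATP, pH 7.5, 1 h.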

[16] = molecular target: 3',5'-cyclic-AMP phosphodiesterase 4B (Homo sapiens) (UniProt Q07343); assay: qHTS Assay for Inhibitors of PDE-IV (AID 607; active = well fitted activation curve with a large enough effect in the main read-out, with a control signal flat, not every such curve was filed as active; note: % of control where 0% means no effect)
3',5'-cyclic-AMP phosphodiesterase 4B (Homo sapiens), sequence (Q07343 whole entry, looked up): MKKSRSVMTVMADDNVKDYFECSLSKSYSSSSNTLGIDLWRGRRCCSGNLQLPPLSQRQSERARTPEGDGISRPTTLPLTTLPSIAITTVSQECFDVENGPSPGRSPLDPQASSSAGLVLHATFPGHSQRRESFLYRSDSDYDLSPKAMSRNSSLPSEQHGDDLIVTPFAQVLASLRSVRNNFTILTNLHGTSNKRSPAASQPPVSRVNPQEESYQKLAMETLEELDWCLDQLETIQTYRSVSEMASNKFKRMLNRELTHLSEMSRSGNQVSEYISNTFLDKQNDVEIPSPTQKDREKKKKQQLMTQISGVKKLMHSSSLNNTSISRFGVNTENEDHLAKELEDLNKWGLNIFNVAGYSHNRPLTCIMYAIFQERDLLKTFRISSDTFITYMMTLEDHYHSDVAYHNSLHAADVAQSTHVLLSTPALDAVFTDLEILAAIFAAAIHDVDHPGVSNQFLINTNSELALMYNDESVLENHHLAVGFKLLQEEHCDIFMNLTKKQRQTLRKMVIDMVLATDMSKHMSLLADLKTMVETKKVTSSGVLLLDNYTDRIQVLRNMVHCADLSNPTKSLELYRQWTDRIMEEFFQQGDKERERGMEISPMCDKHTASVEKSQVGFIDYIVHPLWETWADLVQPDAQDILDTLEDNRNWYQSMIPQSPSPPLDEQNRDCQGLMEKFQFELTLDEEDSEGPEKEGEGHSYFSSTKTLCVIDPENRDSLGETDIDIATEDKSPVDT
Procedure, shortened: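 Cell-based read-out of cAMP via a modified cyclic nucleotide-gated channel and membrane potential dye (535/590 nm) in HEK293 cells expressing PDE4 endogenously. Compounds tested up to 22.9 uM final; 100 uM RO 20-1724 reference.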

[17] = molecular target: Cytochrome P450 3A4 (Homo sapiens) (UniProt P08684); assay: qHTS Assay for Inhibitors and Substrates of Cytochrome P450 3A4 (AID 884; active = well fitted curve in the direction sought with a large enough effect; an effect the other way counts as inactive or inconclusive; note: potency is the fitted concentration of half-maximal effect; nearly all actives have a fitted effect of over 50% in size)
Procedure, shortened: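 Luminescent readout of luciferin produced by CYP3A4 (20 nM) dealkylation of Luciferin-PPXE, 25 uM (its KM). NADPH-driven reaction ran 60 min at RT after 10 min compound preincubation; data scaled to 57 uM ketoconazole as 100% inhibition.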

[18] = measured here: cell count channel max response
[19] = measured here: lipid channel max response

COCCNc1ncnc2ccc(-c3ccccc3C(F)(F)F)cc12
-5.73%: max response [9, 19]
-4.06%: max response [9, 18]
active: Potency [2] 1.58 µM | Potency [8] 6.31 µM | Potency [10] 25.1 µM | Potency [11] 31.6 µM
inactive: activity change, negative = inhibition [1] 15.6% | activity change, negative = inhibition [3] 18.9% | activity, negative = inhibition [4] -11.6% | Potency [5] > 46 µM | Potency [6] | Potency [7] | activity change, negative = inhibition [9] -1.49% | Potency [12]

Cc1nc2cnc(N3CCN(C)CC3)nc2n(C2CC2)c1=O
16.3%: max response [9, 19]
14.4%: max response [9, 18]
inactive: Potency [13] > 11.4 µM | activity change, negative = inhibition [1] -13.1% | activity change, negative = inhibition [3] -3.47% | activity, negative = inhibition [4] -9.11% | Potency [14] > 9.22 µM | Potency [5] > 46 µM | Potency [6] | activity change, negative = inhibition [9] 3.22% | Potency [10] | Potency [12]

COc1cccc(-c2ccc3ncnc(NCCN4CCOCC4)c3c2)c1
-14.3%: max response [9, 18]
active: Potency [10] 1.78 µM | Potency [11] 1 µM | Potency [15] 0.631 µM
inactive: activity change, negative = inhibition [1] -12.4% | activity, negative = inhibition [4] -15.6% | Potency [14] > 46 µM | Potency [5] > 46 µM | Potency [6] | activity change, negative = inhibition [9] -1.99% | Potency [12]
-15.9%: max response [9, 19]

COc1ccccc1-c1ccc2ncnc(NCc3cnc(C)cn3)c2c1
14%: max response [9, 19]
active: Potency [2] 6.31 µM | Potency [10] 15.8 µM | Potency [11] 17.8 µM
inactive: Potency [13] > 11.4 µM | activity change, negative = inhibition [1] -23.9% | activity change, negative = inhibition [3] 3.25% | activity, negative = inhibition [4] -25.2% | Potency [14] > 46 µM | Potency [5] > 46 µM | Potency [6] | Potency [16] | Potency [7] | activity change, negative = inhibition [9] 2.78% | Potency [12]
13.2%: max response [9, 18]

COCCn1c(=O)c(C)nc2cnc(Oc3cccc(Cl)c3)nc21
inactive: Potency [13] > 11.4 µM | activity change, negative = inhibition [1] -12% | activity change, negative = inhibition [3] 10.5% | activity, negative = inhibition [4] -4.78% | Potency [14] > 9.22 µM | Potency [5] > 46 µM | Potency [6] | Potency [7] | activity change, negative = inhibition [9] 4.18% | Potency [10] | Potency [11] | Potency [12]
17.8%: max response [9, 19]
active: Potency [2] 12.6 µM
15.1%: max response [9, 18]

COc1cccc(-c2ccc3ncnc(NCCNC(C)=O)c3c2)c1
active: Potency [2] 3.16 µM | Potency [10] 0.355 µM | Potency [15] 0.282 µM
inactive: Potency [13] > 11.4 µM | activity change, negative = inhibition [1] -19.2% | activity change, negative = inhibition [3] 21% | activity, negative = inhibition [4] 11% | Potency [14] > 46 µM | Potency [5] > 46 µM | Potency [6] | Potency [16] | Potency [7] | activity change, negative = inhibition [9] -2.84% | Potency [12]
-13.2%: max response [9, 18]
-16.4%: max response [9, 19]

CN1CCN(c2ncc3ncc(=O)n(-c4ccccc4)c3n2)CC1
active: Potency [2] 2.51 µM
21.7%: max response [9, 18]
23.9%: max response [9, 19]
inactive: Potency [13] > 11.4 µM | activity change, negative = inhibition [3] -18.4% | activity, negative = inhibition [4] -9.93% | Potency [14] > 9.22 µM | Potency [6] | Potency [16] | activity change, negative = inhibition [9] 4.96% | Potency [10] | Potency [12]

Cn1c(=O)c(-c2ccc(F)cc2)nc2cnc(OCc3ccccc3)nc21
inactive: Potency [13] > 11.4 µM | activity change, negative = inhibition [1] 14.6% | activity change, negative = inhibition [3] 19.9% | activity, negative = inhibition [4] -11.9% | Potency [14] > 9.22 µM | Potency [5] > 46 µM | Potency [6] | Potency [16] | activity change, negative = inhibition [9] 5.66% | Potency [10] | Potency [11] | Potency [12]
10.2%: max response [9, 19]
7.28%: max response [9, 18]

Cc1ccccc1-c1ccc2ncnc(N3CCNCC3)c2c1
inactive: Potency [13] > 11.4 µM | activity change, negative = inhibition [3] -1.24% | activity, negative = inhibition [4] 9.45% | Potency [14] > 46 µM | Potency [5] > 46 µM | Potency [6] | Potency [16] | Potency [7] | activity change, negative = inhibition [9] 6.61% | Potency [12]
active: Potency [10] 20 µM | Potency [11] 31.6 µM
4.98%: max response [9, 18]
8.2%: max response [9, 19]

COc1ccc(-c2nc3cnc(N4CCN(C)CC4)nc3n(C3CC3)c2=O)cc1
2.3%: max response [9, 18]
3.44%: max response [9, 19]
inactive: activity change, negative = inhibition [1] -5.97% | activity change, negative = inhibition [3] -2.54% | activity, negative = inhibition [4] -7.93% | Potency [14] > 9.22 µM | Potency [5] > 46 µM | Potency [6] | Potency [16] | activity change, negative = inhibition [9] 2.69% | Potency [11] | Potency [15] | Potency [12]
active: Potency [2] 20 µM

FC(F)(F)c1ccccc1-c1ccc2ncnc(NCCN3CCOCC3)c2c1
3.86%: max response [9, 18]
active: Potency [13] 8.84 µM
inactive: activity change, negative = inhibition [3] 10.2% | activity, negative = inhibition [4] -13.9% | Potency [14] > 46 µM | Potency [5] > 46 µM | Potency [6] | activity change, negative = inhibition [9] -5.53% | Potency [10] | Potency [15] | Potency [12]
-2.12%: max response [9, 19]

COc1ccc(CNc2ncnc3ccc(-c4ccc(C(=O)N(C)C)cc4)cc23)c(OC)c1
9.92%: max response [9, 19]
active: Potency [17] 2.51 µM
inactive: Potency [13] > 11.4 µM | activity change, negative = inhibition [1] -13.6% | activity change, negative = inhibition [3] 28.3% | activity, negative = inhibition [4] -9.48% | Potency [5] > 46 µM | Potency [6] | Potency [7] | activity change, negative = inhibition [9] 1.13% | Potency [10] | Potency [15] | Potency [12]
11.2%: max response [9, 18]
